# Source: PubChem BioAssay
# Active and inactive are the calls of the source. Unless noted, the rule behind the calls is not given here.
# Key:
# [1] = HepG2 liver cancer cell viability effects, profiling panel, resazurin fluorescence, 24 h, PK04 Diversity Set (AID 1172); conditions: higher = more signal
# [2] = basal S. cerevisiae growth modulation, no modifier, primary screen, OD600, strain BY4716, 24 h, basal condition (AID 1173); conditions: OD600, 24 h, higher = more signal, called active from +8 up or from −8 down
# [3] = MM1S myeloma cell viability, profiling panel, resazurin fluorescence, basal, 24 h, PK04 Diversity Set (AID 1174); conditions: higher = more signal, called active from +8 up or from −8 down;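 note: MM1S multiple myeloma cell line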
# [4] = target: Dihydroorotate dehydrogenase (quinone), mitochondrial (Plasmodium falciparum (isolate 3D7)) (UniProt Q08210); test: PfDHODH enzyme inhibitors, primary screen, biochemical, C-terminal His tag, absorbance 600 nm (AID 1175); conditions: DCIP absorbance 600 nm, higher = more signal, called active from +8 up or from −8 down;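 note: recombinant parasite enzyme with a five histidine tag at its C terminus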
# [5] = P. aeruginosa biofilm formation inhibitors, primary screen, strain PAO1, LB-PBS medium, absorbance 600 nm (AID 1176); conditions: P. aeruginosa PAO1 growth/biofilm, A600, 12 h; higher = more signal
# [6] = S. cerevisiae RM11-1a growth modifiers, primary screen, strain RM11-1a, OD600, basal, 24 h (AID 1177); conditions: OD600, 24 h, higher = more signal, called active from +8 up or from −8 down;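 note: cultures grown under basal conditions with no added stressor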
# [7] = E. coli acrAB mutant growth effects, primary screen, E. coli filamentation inducers, strain DRC39, OD650, 24 h (AID 1178); conditions: higher = more signal, called active from +8 up or from −8 down;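 note: growth measured as culture turbidity by optical density at 650 nm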
# [8] = E. coli acrAB mutant growth effects, primary screen, E. coli filamentation inducers, strain DRC39, OD650, 48 h (AID 1179);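 note: screen aims at cell division blockers that make cells filament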; conditions: E. coli DRC39 delta-acrAB growth, higher = more signal, called active from +8 up or from −8 down
# [9] = RPMI8226 myeloma cell viability, profiling panel, resazurin fluorescence, basal, 24 h, PK04 Diversity Set (AID 1180); conditions: higher = more signal;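 note: RPMI8826 multiple myeloma cell line at 5000 cells per well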
# [10] = target: E3 ubiquitin-protein ligase XIAP (Homo sapiens) (UniProt P98170); test: XIAP binders, primary screen, biophysical, small-molecule microarray, fluorescence 635 nm (AID 1181); conditions: small-molecule microarray binding, higher = more signal;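 note: score merges 667 nm emission and signal to noise over triplicate slides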
# [11] = tested on: XIP peptide (Xip251-270) binding; test: small-molecule binders of XIP peptide, primary screen, biochemical, small-molecule microarray, fluorescence 635/667 nm, 0.1 µg/mL protein (AID 1182); conditions: fluorescent protein binding, 635 nm, higher = more signal, called active from +8 up or from −8 down
# XIP peptide (Xip251-270) = test: small-molecule binders of XIP peptide, primary screen, biochemical, small-molecule microarray, fluorescence 635/667 nm, 0.5 µg/mL protein (AID 1183); conditions: small-molecule microarray binding, fluorescence 635 nm; higher = more signal
# [12] = Plasmodium falciparum growth inhibition, primary screen, strain 3D7, DAPI fluorescence, 100 nL (AID 1184);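 note: parasites grown inside human red blood cells in medium with human serum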; conditions: P. falciparum 3D7 growth, 3 d, higher = more signal
# [13] = target: Homeobox protein Hox-A13 (Mus musculus) (UniProt Q62424); test: inhibitors of HoxA13-DNA binding, primary screen, biochemical, fluorescence polarization, labeled oligonucleotide (AID 1185); conditions: 15 min, higher = more signal, called active from +8 up or from −8 down
# [14] = inhibitors of hydroxyurea-induced Chk1 phosphorylation, primary screen, imaging, HeLa, phospho-Chk1 antibody, percent positive cells (AID 1186); conditions: hydroxyurea-induced phospho-Chk1 immunofluorescence imaging, higher = more signal
# [15] = inhibitors of hydroxyurea-induced Chk1 phosphorylation, primary screen, imaging, HeLa, phospho-Chk1 nuclear intensity (AID 1187); conditions: hydroxyurea-induced phospho-Chk1 immunofluorescence imaging, higher = more signal
# Sequence of Homeobox protein Hox-A13 (Mus musculus) (Q62424 whole entry, looked up): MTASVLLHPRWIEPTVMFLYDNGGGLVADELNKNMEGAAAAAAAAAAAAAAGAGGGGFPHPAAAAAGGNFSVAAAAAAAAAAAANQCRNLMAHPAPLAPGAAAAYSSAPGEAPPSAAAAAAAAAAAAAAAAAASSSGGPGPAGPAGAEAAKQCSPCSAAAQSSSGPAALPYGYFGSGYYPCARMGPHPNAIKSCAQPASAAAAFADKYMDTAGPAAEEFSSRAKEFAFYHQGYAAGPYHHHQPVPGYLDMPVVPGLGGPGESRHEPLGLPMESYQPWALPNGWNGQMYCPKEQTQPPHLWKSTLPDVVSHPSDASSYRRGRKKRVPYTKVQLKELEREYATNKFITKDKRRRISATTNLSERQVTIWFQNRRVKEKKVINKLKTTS
# Sequence of Dihydroorotate dehydrogenase (quinone), mitochondrial (Plasmodium falciparum (isolate 3D7)) (Q08210 whole entry, looked up): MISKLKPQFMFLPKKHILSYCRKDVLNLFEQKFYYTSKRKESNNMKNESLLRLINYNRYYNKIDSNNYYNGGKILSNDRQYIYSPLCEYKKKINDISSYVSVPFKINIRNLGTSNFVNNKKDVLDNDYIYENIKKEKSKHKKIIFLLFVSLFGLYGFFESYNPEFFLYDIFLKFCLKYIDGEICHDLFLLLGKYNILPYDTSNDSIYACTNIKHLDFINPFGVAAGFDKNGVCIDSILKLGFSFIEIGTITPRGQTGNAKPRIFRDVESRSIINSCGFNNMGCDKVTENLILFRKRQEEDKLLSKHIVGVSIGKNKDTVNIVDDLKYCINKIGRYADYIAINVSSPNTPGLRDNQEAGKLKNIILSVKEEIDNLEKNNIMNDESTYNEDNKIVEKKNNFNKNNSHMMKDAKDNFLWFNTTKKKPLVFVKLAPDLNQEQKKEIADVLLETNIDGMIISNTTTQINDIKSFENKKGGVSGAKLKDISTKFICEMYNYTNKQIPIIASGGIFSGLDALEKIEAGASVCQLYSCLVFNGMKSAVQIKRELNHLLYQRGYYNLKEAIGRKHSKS
# Sequence of E3 ubiquitin-protein ligase XIAP (Homo sapiens) (P98170 whole entry, looked up): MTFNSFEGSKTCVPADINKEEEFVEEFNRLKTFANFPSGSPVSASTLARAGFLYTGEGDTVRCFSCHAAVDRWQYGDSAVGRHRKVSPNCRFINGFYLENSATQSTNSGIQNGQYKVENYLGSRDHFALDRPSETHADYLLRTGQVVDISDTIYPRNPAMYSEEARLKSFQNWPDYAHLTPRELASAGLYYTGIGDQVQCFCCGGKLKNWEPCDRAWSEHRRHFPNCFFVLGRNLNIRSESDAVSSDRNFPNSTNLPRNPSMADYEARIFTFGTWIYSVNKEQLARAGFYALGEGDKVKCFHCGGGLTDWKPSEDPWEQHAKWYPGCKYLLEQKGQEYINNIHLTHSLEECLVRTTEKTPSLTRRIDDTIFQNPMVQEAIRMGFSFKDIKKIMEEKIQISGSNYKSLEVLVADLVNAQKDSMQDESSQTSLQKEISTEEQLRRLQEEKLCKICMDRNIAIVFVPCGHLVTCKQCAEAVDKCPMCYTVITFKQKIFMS
SMILES,z-score [1],z-score [2],z-score [3],composite z-score [4],z-score [5],z-score [6],z-score [7],z-score [8],z-score [9],composite z-score [10],composite z-score [11],composite z-score (XIP peptide (Xip251-270)),z-score [12],z-score [13],z-score [14],z-score [15]
CCOc1cc(C(O)C2C=CC3C(=O)N(c4ccccc4)C(=O)C3N2Nc2ccccc2F)ccc1O (stereo not given),-1.42,-3.57 (inactive),-0.454 (inactive),0.717 (inactive),0.931 (inactive),1.78 (inactive),-0.223 (inactive),-0.541 (inactive),-0.318,-0.273,1.11 (inactive),-0.213,-0.0969,-3.71 (inactive),-0.379 (inactive),-0.304 (inactive)
CC(C)N1C(=O)C[C@@](C(=O)NCCN2CCOCC2)(c2ccc([N+](=O)[O-])cc2)[C@H]1c1ccc(CO)cc1,1.68,-1.39 (inactive),0.795 (inactive),-0.1 (inactive),-0.838 (inactive),-0.291 (inactive),0.0506 (inactive),0.445 (inactive),1.23,-0.0747,0.534 (inactive),0.634,0.289,-2.52 (inactive),0.159 (inactive),0.451 (inactive)
C=CCC(OC(C)=O)[C@@H]1[C@@H](N(Cc2ccc(-c3cccc(C(F)(F)F)c3)o2)C(=O)c2ccc(-c3ccccc3)cc2)c2cc(OCCCO)ccc2N1C(=O)c1ccc2ccccc2c1 (stereo not given in full),0.393,0.488 (inactive),0.314 (inactive),-0.0636 (inactive),-0.452 (inactive),1.27 (inactive),0.391 (inactive),0.412 (inactive),0.881,-0.0889,0.405 (inactive),-0.378,-1.26,-1.43 (inactive),0.366 (inactive),0.766 (inactive)
CN(C)CCCNC(=O)[C@@H]1c2ccccc2C(=O)N(Cc2ccccc2C(F)(F)F)[C@H]1c1ccc(CO)cc1,0.788,-0.779 (inactive),0.744 (inactive),-0.0587 (inactive),-0.534 (inactive),0.171 (inactive),0.858 (inactive),0.783 (inactive),0.7,-0.0344,-0.638 (inactive),0.0067,-0.944,-2.62 (inactive),-0.316 (inactive),-0.164 (inactive)
O=C1OCCC=C[C@H]2OC34C=CCN(c5ccc6ccccc6c5)C(=O)[C@H]3N(CCO)C(=O)[C@@H]4C12 (stereo not given in full),0.523,-0.783 (inactive),-1.23 (inactive),-3.6 (inactive),0.345 (inactive),0.0789 (inactive),-1.26 (inactive),-1.42 (inactive),-0.796,-0.248,0.263 (inactive),0.569,-0.022,-5.62 (inactive),0.8 (inactive),0.163 (inactive)
C[N+](C)(C)CCCC[C@@H]1NC(=O)[C@@H]2C[C@H](C(=O)NCc3ccc(F)cc3)[C@H](c3ccc(O)cc3)N2C1=O,-0.348,0.628 (inactive),0.0125 (inactive),0.0528 (inactive),0.683 (inactive),0.506 (inactive),0.426 (inactive),0.577 (inactive),0.276,0.0223,0.744 (inactive),0.0664,0.269,-0.882 (inactive),0.0551 (inactive),0.0892 (inactive)
O=C1C2C=CC(C(O)c3cccs3)N(Nc3ccc([N+](=O)[O-])cc3)C2C(=O)N1c1ccccc1 (stereo not given),0.626,0.348 (inactive),-0.125 (inactive),-1.63 (inactive),0.89 (inactive),-0.0522 (inactive),-0.958 (inactive),-0.0047 (inactive),-0.182,-0.177,0.396 (inactive),-0.0032,-0.965,-4.16 (inactive),-0.479 (inactive),-0.779 (inactive)
COc1ccc(C(O)C2C=CC3C(=O)N(c4ccccc4)C(=O)C3N2Nc2ccc([N+](=O)[O-])cc2)c2ccccc12 (stereo not given),0.248,0.0244 (inactive),-0.121 (inactive),0.767 (inactive),2.53 (inactive),0.0842 (inactive),-0.901 (inactive),-0.219 (inactive),-0.322,0.312,0.314 (inactive),0.685,-1.32,-0.935 (inactive),0.219 (inactive),-0.404 (inactive)
COc1ccc([Si](C)(C)[C@@H]2[C@@H](CC(=O)N3Cc4ccccc4C[C@H]3CO)O[C@]3(C(=O)N(Cc4cccc(N5CCOC5=O)c4)c4ccccc43)[C@H]2C)cc1,-1.02,-0.238 (inactive),-2.17 (inactive),0.314 (inactive),0.79 (inactive),1.64 (inactive),-0.742 (inactive),-0.655 (inactive),-2.05,-0.13,0.0848 (inactive),0.672,-2.83,-2.49 (inactive),-0.34 (inactive),-0.695 (inactive)
O=C1C=C(c2ccccc2)C(=O)C2=C1CC([C@H]1Oc3ccccc3S(=O)(=O)N3CCC[C@@H]13)=CC2,0.203,-3.37 (inactive),-7.16 (inactive),-1.54 (inactive),-0.0461 (inactive),-0.926 (inactive),0.0769 (inactive),-0.807 (inactive),-4.88,-0.127,-0.0015 (inactive),-0.0733,-3.16,-3.85 (inactive),0.079 (inactive),0.334 (inactive)
